# KCNQ2 inh – inhibitors of rat KCNQ2 potassium channel; O88943; CHO-K1 KCNQ2, FluxOR thallium flux, 20 min; hits give low values; B-score at 10 µM; 1.1% of 310,000 active; AID 2156;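 active means fluorescence ratio B-score at most minus 3 library SDs, with starting brightness B-score within 2 library SDs, cut at about -5.5 in these data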
# KCNQ2 pot – enhances the rat KCNQ2 potassium channel | O88943 | CHO-K1 KCNQ2, FluxOR thallium flux fluorescence; hits give high values | B-score at 10 µM | 0.54% of 310,000 active | AID 2239;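 active means fluorescence ratio B-score at least 3 SD of library B-scores, with initial fluorescence B-score within 3 of them, cut at about 5.3 in these data; same plate scores as AID 2156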;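 further: B-score of peak minus minimum over baseline fluorescence ratio after K+ and Tl+ stimulus; positive B-score means potentiation of KCNQ2 with more thallium influx and brighter signal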
# Kir21 conf inh – confirmation of mouse Kir2.1 potassium channel inhibitors; AID 2032; 41% of 2,300 active; Tl flux remaining, % of negative control (hits give low values), % at 10 µM; shares compounds with KCNQ2 pot; Kir2.1-expressing cells, FluxOR thallium flux fluorescence; hits give low values;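 active means Primary-screen hit whose thallium flux fell at least 3 control SD below untreated wells in both duplicates, with normal baseline fluorescence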
# HEK293 Tl flux – alters thallium flux in parental HEK293 cells, Kir2.1 counter-screen; shares compounds with KCNQ2 pot; FluxOR thallium flux fluorescence; 0% = unstimulated blank wells; FluxOR signal as % of negative control (100 = no effect), % at 10 µM; 19% of 2,300 active;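 active means dye signal at least 3 control SD above or below untreated wells in both duplicates, raw fluorescence within 3, either direction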;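 further: percent is based on the flux ratio of peak minus minimum fluorescence over baseline F0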
# CHO-K1 ctr – counter-screen for KCNQ2 potentiators: effect in parental CHO-K1 cells; shares compounds with KCNQ2 pot; FluxOR thallium flux fluorescence; zero = vehicle mean+3SD, 100% = vehicle-minus-blank window; activity increase over 3SD of controls, % at 10 µM; 43% of 1,200 active; AID 2282;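 active means signal rise of at least 3 SD above the untreated control mean, in both duplicate wells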;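 further: counter screen of KCNQ2 potentiator hits so any rise reflects channel-independent effects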
# KCNQ1 sel pot – tests whether KCNQ2 potentiators also act on human KCNQ1. shares compounds with KCNQ2 pot. CHO KCNQ1 stable, FluxOR thallium flux fluorescence; beyond 3SD, as % of vehicle-control signal. activation over 3SD threshold, % at 10 µM. 28% of 1,200 active. AID 2283;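 active means fluorescence ratio rise of at least 3 SD of vehicle wells above their mean, in both replicate wells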
# KCNQ2 pot conf – rat KCNQ2 channel potentiator confirmation | shares compounds with KCNQ2 pot | CHO-KCNQ2 cells, FluxOR thallium flux fluorescence | 68% of 1,200 active | AID 2287 | potentiation, less the hit threshold, % at 10 µM;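 active means fluorescence ratio rising 3 SD or more over the vehicle control mean in both replicates, plus primary screen hit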;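 further: peak minus minimum thallium fluorescence divided by baseline after K/Tl stimulus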
# Kir2-1 sel – tests whether KCNQ2 potentiators also affect mouse Kir2.1; activity over 3SD threshold, % at 10 µM; 2% of 1,200 active; shares compounds with KCNQ2 pot; HEK293 Kir2.1, FluxOR thallium flux fluorescence;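 active means fluorescence ratio rise of at least 3 SD above the vehicle-control mean, seen in both replicates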
# KCNQ2 W236L pot – KCNQ2 potentiators acting on retigabine-insensitive rat KCNQ2 W236L mutant; shares compounds with KCNQ2 pot; CHO KCNQ2-W236L, automated patch clamp current; current increase over 3SD of negative controls (%), hits give high values, % at 25 µM; 10% of 940 active; AID 2558;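 active means current increase at least 3 SD of the untreated controls above them in both duplicate recordings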
# Target sequence (O88943 whole entry W236L, looked up): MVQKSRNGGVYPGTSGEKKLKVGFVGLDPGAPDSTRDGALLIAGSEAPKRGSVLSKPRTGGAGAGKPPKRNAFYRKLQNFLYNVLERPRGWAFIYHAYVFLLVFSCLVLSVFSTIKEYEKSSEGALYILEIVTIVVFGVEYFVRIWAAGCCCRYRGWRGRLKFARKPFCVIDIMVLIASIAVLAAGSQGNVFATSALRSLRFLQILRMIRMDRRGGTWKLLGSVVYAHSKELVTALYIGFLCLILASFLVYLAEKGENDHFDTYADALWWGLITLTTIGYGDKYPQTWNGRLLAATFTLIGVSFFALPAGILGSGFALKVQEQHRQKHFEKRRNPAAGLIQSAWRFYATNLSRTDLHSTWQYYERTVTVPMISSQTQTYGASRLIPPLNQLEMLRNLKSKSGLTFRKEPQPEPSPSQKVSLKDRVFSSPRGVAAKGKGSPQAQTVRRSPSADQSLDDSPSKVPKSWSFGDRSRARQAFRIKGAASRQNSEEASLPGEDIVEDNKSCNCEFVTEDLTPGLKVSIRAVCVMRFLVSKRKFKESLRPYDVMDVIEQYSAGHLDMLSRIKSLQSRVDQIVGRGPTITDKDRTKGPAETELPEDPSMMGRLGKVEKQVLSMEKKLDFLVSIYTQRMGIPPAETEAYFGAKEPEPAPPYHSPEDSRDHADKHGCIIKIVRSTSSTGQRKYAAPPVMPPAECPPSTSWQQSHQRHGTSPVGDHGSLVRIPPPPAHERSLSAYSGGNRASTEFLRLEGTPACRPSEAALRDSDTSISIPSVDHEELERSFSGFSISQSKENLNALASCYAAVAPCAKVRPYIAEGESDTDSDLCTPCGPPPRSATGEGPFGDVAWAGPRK
# Hits are given with their value; – = inactive; · = not tested or not shown. Rows were chosen to be rich in hits. Some 1.6% of all compounds tested hit in one or more screens of this group.
SMILES,KCNQ2 inh,KCNQ2 pot,Kir21 conf inh,HEK293 Tl flux,CHO-K1 ctr,KCNQ1 sel pot,KCNQ2 pot conf,others
COc1cccc(/C=C/C(=O)OCC(=O)N2CCN(S(=O)(=O)c3ccc(Cl)cc3)CC2)c1,–,–,·,·,·,·,·,
O=C(/C=C/c1ccccc1O)c1ccco1,–,·,·,·,·,·,·,
Cc1cccc(CN2C(=O)CSc3ccc(C(=O)NC4CC4)cc32)c1,–,·,·,·,·,·,·,
CSc1nsc(NC(=O)OCc2ccc(Cl)cc2)n1,–,5.85,–,–,88.9,–,–,Kir2-1 sel=–
COc1ccc(CN2CCCN(S(=O)(=O)c3ccc(Br)cc3)CC2)cc1,–,·,55.5%,–,·,·,·,
Clc1ccc(-c2csc(N3CCC(c4ccccc4)C3)n2)cc1 (configuration not stated),–,·,·,·,·,·,·,
O=C(O)c1cccc(NC2=C(Cl)C(=O)c3ccccc3C2=O)c1,-7.6,–,38%,–,·,·,·,
COc1ccc(N2CCN(C(=O)CN(c3ccc(OC)cc3)S(=O)(=O)c3ccccc3)CC2)cc1,–,·,·,·,·,·,·,
COc1ccc(/C=C2/SC(=S)N(NS(=O)(=O)c3ccccc3)C2=O)cc1,–,–,·,·,·,·,·,
CSCC[C@H](NC(=O)Cc1c(C)c2c(cc(C)c3c(C)coc32)oc1=O)C(=O)O,–,–,·,·,·,·,·,
COc1ccc(NC(=O)C(=O)NNC(=O)c2cccs2)c(OC)c1,–,8.6,–,240%,–,19,6.9,Kir2-1 sel=–;KCNQ2 W236L pot=–
Oc1c(Cl)cc(Cl)cc1C=Nc1ccccc1N1CCCC1,–,–,·,·,·,·,·,
COc1ccccc1N1CCN(Cc2ccc(OC)c(OC)c2OC)CC1,–,·,·,·,·,·,·,
CCOC(=O)c1cnc(-n2nc(C)cc2C)nc1NC,–,–,·,·,·,·,·,
Cc1ccc(C(=O)NC(C)c2ccc(C)c(C)c2)s1 (configuration not stated),–,12,–,–,–,30,27,Kir2-1 sel=–;KCNQ2 W236L pot=–
CCCc1nnc(SCC(=O)NC2CCCCC2)n1CCOC,–,–,·,·,·,·,·,
Cc1sc2nc[nH]c(=O)c2c1-c1ccc(Cl)cc1,–,·,·,·,·,·,·,
CCOC(=O)c1c(-c2ccccc2)csc1NC(=S)NC,–,7.8,–,219.5%,–,–,7.3,Kir2-1 sel=–;KCNQ2 W236L pot=–
CC(=O)c1cccc(NC(=O)C(OC(=O)c2ccccc2NS(=O)(=O)c2cccs2)c2ccccc2)c1 (configuration not stated),–,·,·,·,·,·,·,
O=C(NCC1(N2CCOCC2)CCCCC1)c1cccc(S(=O)(=O)N2CCc3ccccc3C2)c1,–,–,·,·,·,·,·,
O=C(CSc1nc2ccc(Cl)cc2[nH]1)NCc1ccco1,–,–,·,·,·,·,·,
Cc1nc(N)nc(N)c1CCCc1ccc(Cl)c(Cl)c1,–,·,37.0%,68.0%,·,·,·,
N=c1c2c(ncn1CCCO)Oc1c(ccc3ccccc13)C2c1ccccc1 (configuration not stated),–,·,·,·,·,·,·,
Oc1ccc(Br)cc1C=Nc1ccc2c3c(cccc13)CC2,–,·,·,·,·,·,·,
O=C(CSc1nc2ccccc2c(=O)[nH]1)Nc1ccccc1C(F)(F)F,–,–,·,·,·,·,·,
SMILES,KCNQ2 inh,KCNQ2 pot,Kir21 conf inh,HEK293 Tl flux,CHO-K1 ctr,KCNQ1 sel pot,KCNQ2 pot conf,others
CCN(Cc1ccccc1)CC(O)COC(c1ccc(OC)cc1)c1ccc(OC)cc1 (configuration not stated),–,·,65.5%,–,·,·,·,
Cc1ccc(OCC(O)CN2CCc3ccccc3C2)c(C)c1 (configuration not stated),–,·,28.5%,–,·,·,·,
Nc1c(-c2ccccc2)c(CSc2nc3ccccc3[nH]2)nn1-c1ccc(Cl)cc1,–,·,·,·,·,·,·,
N#Cc1c(-c2ccco2)nc(SCC(=O)Nc2cccc(Cl)c2)[nH]c1=O,–,5.5,–,–,–,–,7.4,Kir2-1 sel=–;KCNQ2 W236L pot=–
CC(C)C[C@H](NC(=O)N1CCn2c1nc1ccccc12)C(=O)N[C@H](Cc1ccccc1)C(=O)O,–,·,·,·,·,·,·,
COc1ccc(C(CCNCc2ccc(OC(C)C)cc2)c2ccccc2OC)cc1 (configuration not stated),-6.54,–,29.0%,–,·,·,·,
Cc1ccc2c(NC(=O)c3ccco3)cccc2n1,–,–,·,·,·,·,·,
O=C(Cc1ccc(Cl)c(Cl)c1)Nc1ccccc1N1CCCC1,–,7.2,–,–,103,–,56,Kir2-1 sel=–;KCNQ2 W236L pot=–
Oc1c(CN2CCOCC2)cc(COCc2ccccc2)c2cccnc12,–,11,–,–,–,–,26,Kir2-1 sel=–;KCNQ2 W236L pot=–
CC(C)=CC(=O)Nc1c(C)cc(C)cc1Cl,–,11,–,–,–,–,28,Kir2-1 sel=–;KCNQ2 W236L pot=–
CCCc1cnc(N2CCN(C(=O)c3c(-c4ccccc4)noc3C)CC2)nc1,–,·,·,·,·,·,·,
CCOC(=O)CNC(c1ccccc1)c1cc(Br)ccc1NC(C)=O (configuration not stated),–,·,·,·,·,·,·,
COCCOC(=O)/C(=C/c1ccc(OC(=O)c2ccccc2)cc1)C(C)=O,–,–,·,·,·,·,·,
Cc1cc(C(=O)Nc2ccccc2C(=O)O)c(C)o1,–,–,·,·,·,·,·,
CC1CN(C(=O)NCc2ccccc2)c2cc(Cl)ccc2O1 (configuration not stated),–,·,·,·,·,·,·,
O=C(N/N=C/c1ccccn1)c1cc(C2CC2)nc2ccccc12,–,·,·,·,·,·,·,
O=C(COC(=O)CCC(=O)c1cccs1)NCc1ccc(Cl)cc1,–,–,·,·,·,·,·,
O=C(Cn1ncc2c3ccccc3n(Cc3ccccc3)c2c1=O)N1CCN(c2ccccn2)CC1,–,7.5,–,–,–,42,20,Kir2-1 sel=–;KCNQ2 W236L pot=–
Cc1nn(C)c(C(=O)NC(=S)Nc2ccc([N+](=O)[O-])cc2)c1Cl,–,8.44,–,132.5%,–,–,0.7,Kir2-1 sel=–;KCNQ2 W236L pot=–
Oc1c(CN2CCN(c3ccccc3)CC2)cc(Br)c2cccnc12,–,–,·,·,·,·,·,
CCCC(=O)Nc1ccc(NCc2ccc(C)s2)cc1,–,22,–,–,–,–,85,Kir2-1 sel=–;KCNQ2 W236L pot=–
O=C(NCCN1CCOCC1)c1cnn2c(-c3ccccc3)cc(-c3ccccc3)nc12,–,·,·,·,·,·,·,
Cc1nc(SCC(=O)OCc2ccccc2)c(C#N)c(-c2ccccc2)c1C(=O)Nc1ccccc1,–,·,·,·,·,·,·,
O=C(Nc1ccc2[nH]ccc2c1)c1ccccc1,–,–,·,·,·,·,·,
O=C(NC(=S)Nc1ccccc1F)c1ccc(Br)o1,–,16,–,–,57,–,67,Kir2-1 sel=–;KCNQ2 W236L pot=–
CCN(CC(=O)Nc1ccc(Br)cc1)C(=O)Cc1cccc(F)c1,–,·,·,·,·,·,·,
COc1cccc(CNC(=O)CSCc2cnn(-c3ccccc3)c2-n2cccc2)c1,–,·,–,–,·,·,·,
CN1CCN(c2ccccc2NC(=O)Cc2ccc(Cl)cc2)CC1,–,–,·,·,·,·,·,

# Bioassay records: PubChem BioAssay, Johns Hopkins Ion Channel Center
